The text below walks through data of PubChem BioAssay AID485281 (National Center for Advancing Translational Sciences (NCATS), 2010).

The whole screen tested about 350,000 compounds, of which about 260 (0.074%) were called active. Roughly 8% stayed inconclusive and do not appear here. Calls follow the shape of the dose curve; as a rule, active = well fitted inhibition curve with a large enough effect; inconclusive = small, poorly fitted or top-dose-only effect; inactive = no such curve, though single readings can be large or run the other way. The full list was thinned out, with actives kept by preference.
% is scaled to controls: 0 for no effect and ±100 for the full control effect; potency is read from the fitted curve at half-maximal effect.

Chain of Ferritin light chain (Equus caballus) (P02791 2-175 limits assumed): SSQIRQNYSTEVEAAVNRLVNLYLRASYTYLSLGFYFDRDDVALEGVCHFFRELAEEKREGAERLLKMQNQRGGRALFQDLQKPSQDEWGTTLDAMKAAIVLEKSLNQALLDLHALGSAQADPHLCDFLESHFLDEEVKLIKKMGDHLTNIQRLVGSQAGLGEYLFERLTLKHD

The experiment has as its target Ferritin light chain (Equus caballus) (UniProt P02791). Put plainly: qHTS Assay for Identification of Novel General Anesthetics. Also: nearly all actives have a fitted effect of over 20% in size. The conditions noted are these: apoferritin/1-aminoanthracene competitive binding, fluorescence; series mostly up to 77.5 µM; activity change, negative = displacement: at the top concentration. Put shortly: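 Read-out: endpoint 1-AMA fluorescence, excitation 380 nm and emission 535 nm, after compounds sit 10 min at room temperature with 10 uM horse-spleen apoferritin in 50% saturated 1-AMA/PBS. Values come from four-parameter Hill fits.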
In general terms: qHTS replaces the single test concentration by a dilution series.
`CC(C)(C)OC(=O)N1CCC(c2c(C(=O)NCCc3ccsc3)cnn2-c2ccc(F)cc2F)CC1`: the “activity change, negative = displacement” value is -21.7% (inactive).

Take `CCc1cccc(C)c1NS(=O)(=O)c1ccc(-c2cc(C)no2)s1`: the “activity change, negative = displacement” value was 3.74% (inactive).

In the case of `Cc1cc(C(=O)Nc2cccc(C(F)(F)F)c2)c2c(C)nn(-c3cccc(F)c3)c2n1`, the “activity change, negative = displacement” value is 52.9% (inactive).

For `O=S(=O)(NCC(c1ccccc1)N1CCc2ccccc21)c1ccccc1` (configuration not stated), the “activity change, negative = displacement” value is 51.7% (inactive).

As for `Cc1cccc(N2CCN(C3=C(c4ccccc4)C(=O)c4ccccc43)CC2)c1C`, the “activity change, negative = displacement” value was 6.14% (inactive).

On to `O=C(NCC12CC3CC(CC(C3)C1)C2)c1cc2nc(-c3ccccc3)cc(C(F)(F)F)n2n1`, for which the “activity change, negative = displacement” value was -6.46% (inactive).

On to `Cc1ccccc1C(=O)N(Cc1ccc(N(C)C)cc1)CC1CCCO1` (configuration not stated), for which the “activity change, negative = displacement” value was -3.91% (inactive).

Turning to `COc1ccc(-c2cccc(NS(=O)(=O)c3cc(C)c(OC)c(C)c3C)c2)nn1`, the “activity change, negative = displacement” value was -14.2% (inactive).

For `COc1ccc(Nc2cc(C(=O)NCCCN(C)c3ccccc3)c3ccccc3n2)c(OC)c1`, the “activity change, negative = displacement” value was 50% (inactive).

In the case of `COc1ccc2[nH]c3c(c2c1)CCN(C(=O)CCC1CCCC1)C3c1ccc(F)cc1` (configuration not stated), the “activity change, negative = displacement” value is 9.86% (inactive).

Take `O=C(CCc1nc(CN2CCN(S(=O)(=O)c3ccc(Cl)cc3)CC2)no1)N1CCCCC1`: the “activity change, negative = displacement” value is 8.4% (inactive).

For `CCOc1ccc(N(C)S(=O)(=O)c2cc(-c3cnc(C)o3)ccc2OC)cc1`, the “activity change, negative = displacement” value was -4.52% (inactive).

For the molecule `CCOc1ccc(OCC)c(NC(=O)CN(c2ccc(C)cc2)S(=O)(=O)c2c(C)n[nH]c2C)c1`, the “activity change, negative = displacement” value is -11.5% (inactive).

`Cc1c(Cl)cccc1-c1ccc(CNCCCSc2nnnn2C)o1`: the “activity change, negative = displacement” value was -11.2% (inactive).

With `CCCOc1ccc(C2c3c(oc4cc(C)c(C)cc4c3=O)C(=O)N2CCCN2CCOCC2)cc1` (configuration not stated), the Potency is 35.5 µM (active).

As for `COc1ccc(N2CCN(S(=O)(=O)c3ccc(-c4coc(C)n4)cc3)CC2)cc1`, the “activity change, negative = displacement” value is -0.187% (inactive).

For the molecule `CC(C)c1ccc(S(=O)(=O)Nc2ccc(O)c(Sc3nc4ccccc4s3)c2)cc1`, the “activity change, negative = displacement” value is -11.6% (inactive).

Take `O=C(Nc1ccc(NC(=O)c2cccs2)cc1)c1ccc2ccccc2c1`: the “activity change, negative = displacement” value is 8.46% (inactive).

As to `COC(=O)c1cc(OCC(=O)NC2CCCc3ccccc32)cc(C(=O)OC)c1` (configuration not stated), the “activity change, negative = displacement” value is 0.832% (inactive).

Regarding `Cn1c(SCC(=O)N2CCCc3ccccc32)ncc(C(=O)Nc2ccc(F)cc2)c1=O`, the “activity change, negative = displacement” value was -15.9% (inactive).

As to `CCN(CC)S(=O)(=O)c1nnc(NC(=O)COc2ccccc2Cl)s1`, the “activity change, negative = displacement” value was -19.9% (inactive).

Take `c1ccc2c(NC3C4CC5CC(C4)CC3C5)nc(N3CCOCC3)nc2c1` (configuration not stated): the “activity change, negative = displacement” value was 89.7% (inactive).

For the molecule `Cc1cccc(C(=O)Nc2ccc(S(=O)(=O)N3CCCCC3c3cccnc3)cc2)c1` (configuration not stated), the “activity change, negative = displacement” value is 8.01% (inactive).

Take `O=C(CN1c2ccccc2S(=O)(=O)c2ccccc21)Nc1cccc(C(F)(F)F)c1`: the “activity change, negative = displacement” value was 8.17% (inactive).

On to `CN(C(=O)CSc1nc2ccccc2n1Cc1ccccc1C#N)c1ccccc1`, for which the “activity change, negative = displacement” value was 78.3% (inactive).

With `CN1C(=O)c2ccccc2Sc2ccc(NC(=O)Cc3ccc(Cl)cc3)cc21`, the “activity change, negative = displacement” value was -9.63% (inactive).

Turning to `COc1ccc(Cl)cc1NC(=O)CCn1c(=O)c2cccn2c2ccccc21`, the “activity change, negative = displacement” value is 1.18% (inactive).

With `CCC1CN(S(=O)(=O)c2cc(-c3cc(C)no3)ccc2C)c2cc(C)ccc2O1` (configuration not stated), the “activity change, negative = displacement” value is 53.1% (inactive).

Regarding `CCN(CC)c1ccc(NS(=O)(=O)c2cc(-c3cc(C)no3)ccc2C)c(C)c1`, the “activity change, negative = displacement” value was -16.1% (inactive).

Turning to `O=C(CSc1nccn1C1CCCC1)Nc1cc(C(F)(F)F)ccc1Cl`, the “activity change, negative = displacement” value is -7.55% (inactive).

For the molecule `C=CC(=O)c1ccc2ccccc2c1`, the Potency was 17.8 µM (active).

`O=C(NCc1ccccc1)C(=O)NCC(c1ccco1)S(=O)(=O)c1ccc(Cl)cc1` (configuration not stated): the “activity change, negative = displacement” value is 0.676% (inactive).

Regarding `O=C(CSc1nc(-c2cccc(F)c2)[nH]c1-c1ccccc1)Nc1ccc2c(c1)OCO2`, the “activity change, negative = displacement” value is 37.9% (inactive).

Consider `Cc1ccc(-c2nc(SCc3ccc(Br)cc3)n3[nH]c(=O)cc3n2)cc1`, for which the “activity change, negative = displacement” value was 2.21% (inactive).

Consider `COc1cc(OC)c(OC)cc1/C=C/c1nc2ccccc2c(=O)n1-c1ccc(Br)c(C)c1`, for which the “activity change, negative = displacement” value was 7.26% (inactive).

For the molecule `CCCn1c2ccccc2c2cnn(CC(=O)N(CC)c3cc(C)ccc3C)c(=O)c21`, the “activity change, negative = displacement” value is -5.87% (inactive).

Regarding `CCOc1cc(C2c3c(-c4ccc(Br)cc4)n[nH]c3C(=O)N2c2ccc(Cl)cc2)ccc1O` (configuration not stated), the “activity change, negative = displacement” value is -6.72% (inactive).

As for `Cc1ccc2occ(/C=N/NC(=O)c3ccccc3C)c(=O)c2c1`, the Potency was 25.1 µM (active).

Take `O=C(Nc1ccc(Br)cc1)c1ccc(Br)c(S(=O)(=O)NCc2ccccc2)c1`: the “activity change, negative = displacement” value is -4.58% (inactive).

Consider `COc1ccc2ncc3c(-c4ccc(C)c(C)c4)nn(CC(=O)NC4CCCC4)c3c2c1`, for which the “activity change, negative = displacement” value is -5.23% (inactive).

`CCCCN(CC)C(=O)c1c[nH]c2ccc(S(=O)(=O)Nc3cccc(OC)c3)cc2c1=O`: the “activity change, negative = displacement” value was -15.8% (inactive).

Turning to `Cc1cc(F)ccc1NC1(c2ccccc2)C(=O)c2ccccc2C1=O`, the “activity change, negative = displacement” value is -6.15% (inactive).

For `Cn1c(C(=O)N2CCC(C(=O)N3CCN(c4ccccc4)CC3)CC2)cc2sccc21`, the “activity change, negative = displacement” value was 1.34% (inactive).

As to `CC1Cc2ccccc2N1C(=O)CSc1nc2ccccc2o1` (configuration not stated), the “activity change, negative = displacement” value is -12.6% (inactive).

With `CCC(=O)N1CCc2cc(S(=O)(=O)NC(Cc3ccccc3)C(=O)NCc3ccccc3)ccc21` (configuration not stated), the “activity change, negative = displacement” value is -3.69% (inactive).

Regarding `COc1ccc(NC(=O)CSc2nccn2Cc2ccc3c(c2)OCO3)cc1`, the “activity change, negative = displacement” value is -10.6% (inactive).

On to `CCc1ccc(NC(=O)C2CCCN2S(=O)(=O)c2ccc3nc(-c4ccccc4)[nH]c3c2)cc1` (configuration not stated), for which the “activity change, negative = displacement” value was 45.5% (inactive).

For the molecule `CSc1ccc(CCNC(=O)c2ccc3c(c2)nc2n3CCOC2)cc1`, the “activity change, negative = displacement” value is 2.01% (inactive).

In the case of `CCCCCCSc1nsc(N)n1`, the Potency is 8.91 µM (active).

As for `COc1ccc(CNC(=O)CCc2c(C)nn(-c3ccc(N4CCCC4)nn3)c2C)cc1`, the “activity change, negative = displacement” value is -8.08% (inactive).

`CCCSc1nsc(N)n1`: the “activity change, negative = displacement” value was -16.3% (inactive).

As for `CCOc1cc(C(=O)Nc2nnc3n2CCS3)cc(OCC)c1OCC`, the “activity change, negative = displacement” value was 3.04% (inactive).
